# Measurements published in the supplement of paper PMC3545927.
# Some of the results follow. No count for the full screen is at hand.
# B1: HC644 (peptide)
# chain: CALAVAVEPVAGNASASA
# B2: HC1275 (peptide)
# chain: CAANLLWRQEAGNASASA
# B3: FS-1886 (peptide)
# chain: CARAPRSVGGAGNASASA
# B4: FS-3007 (peptide)
# chain: CARNKRLSISAGNASASA
# B5: FS-2728 (peptide)
# chain: CARNKRIWASAGNASASA
# B6: HC1650 (peptide)
# chain: CADIYHSVSHAGNASASA
# B7: FS-2639 (peptide)
# chain: CARAKRSPKHAGNASASA
# B8: FS-2397 (peptide)
# chain: CARNKRNSKMAGNASASA
# B9: FS-2250 (peptide)
# chain: CARAKRGNIHAGNASASA
# B10: FS-3009 (peptide)
# chain: CARNKRQSKSAGNASASA
# B11: FS-2544 (peptide)
# chain: CARAKRAVSHAGNASASA
# B12: FU4 (peptide)
# chain: CARNKRNSKMAGNASASA
# B13: HC2001 (peptide)
# chain: CANVCCSMSYAGNASASA
# B14: NG10 (peptide)
# chain: CAMHLQGPEDAGNASASA
# B15: HC862 (peptide)
# chain: CALAAKLVALAGNASASA
# B16: HC1315 (peptide)
# chain: CAPVVHGCPLAGNASASA
# B17: HC442 (peptide)
# chain: CAVCGAPPCVAGNASASA
# B18: HC151 (peptide)
# chain: CAEVVTKTWVAGNASASA
# B19: HC567 (peptide)
# chain: CAEVAASCGGAGNASASA
# B20: HC1226 (peptide)
# chain: CAHRFAPPCKAGNASASA
# B21: FS-3181 (peptide)
# chain: CARAKRSSKMAGNASASA
# B22: FS-2128 (peptide)
# chain: CARAKKGLGMAGNASASA
# B23: FS-2640 (peptide)
# chain: CARAKRSVHFAGNASASA
# B24: HC1906 (peptide)
# chain: CATTPCSGMWAGNASASA
# B25: HC980 (peptide)
# chain: CAHPVTKYIMAGNASASA
# B26: FS-1876 (peptide)
# chain: CAAFRRGVTKAGNASASA
# B27: FS-836 (peptide)
# chain: CAPAQRTKRKAGNASASA
# B28: FS-913 (peptide)
# chain: CAPTARPKRKAGNASASA
# B29: HC738 (peptide)
# chain: CAPRPISYLKAGNASASA
# B30: FS-1470 (peptide)
# chain: CAPAKRPKRKAGNASASA
# B31: FS-807 (peptide)
# chain: CAKAEREKRKAGNASASA
# B32: HC1227 (peptide)
# chain: CAFAPPCKPLAGNASASA
# B33: HC334 (peptide)
# chain: CAMIAGAHWGAGNASASA
# B34: FS-1532 (peptide)
# chain: CAHFKRTRRSAGNASASA
# B35: HC727 (peptide)
# chain: CAVTRHADVIAGNASASA
# B36: FS-1294 (peptide)
# chain: CAVTRRKGRCAGNASASA
# B37: HC326 (peptide)
# chain: CAALVMAQLLAGNASASA
# B38: FS-972 (peptide)
# chain: CAALLRTRRSAGNASASA
# B39: FS-214 (peptide)
# chain: CAALVRTRRCAGNASASA
# B40: FS-2464 (peptide)
# chain: CARTGRACECAGNASASA
# B41: HC1106 (peptide)
# chain: CAALVVGVVCAGNASASA
# B42: HC373 (peptide)
# chain: CATALNCNDSAGNASASA
# B43: HC798 (peptide)
# chain: CADPNIRTGVAGNASASA
# Target: furin, P09958
# Sequence (P09958 whole entry): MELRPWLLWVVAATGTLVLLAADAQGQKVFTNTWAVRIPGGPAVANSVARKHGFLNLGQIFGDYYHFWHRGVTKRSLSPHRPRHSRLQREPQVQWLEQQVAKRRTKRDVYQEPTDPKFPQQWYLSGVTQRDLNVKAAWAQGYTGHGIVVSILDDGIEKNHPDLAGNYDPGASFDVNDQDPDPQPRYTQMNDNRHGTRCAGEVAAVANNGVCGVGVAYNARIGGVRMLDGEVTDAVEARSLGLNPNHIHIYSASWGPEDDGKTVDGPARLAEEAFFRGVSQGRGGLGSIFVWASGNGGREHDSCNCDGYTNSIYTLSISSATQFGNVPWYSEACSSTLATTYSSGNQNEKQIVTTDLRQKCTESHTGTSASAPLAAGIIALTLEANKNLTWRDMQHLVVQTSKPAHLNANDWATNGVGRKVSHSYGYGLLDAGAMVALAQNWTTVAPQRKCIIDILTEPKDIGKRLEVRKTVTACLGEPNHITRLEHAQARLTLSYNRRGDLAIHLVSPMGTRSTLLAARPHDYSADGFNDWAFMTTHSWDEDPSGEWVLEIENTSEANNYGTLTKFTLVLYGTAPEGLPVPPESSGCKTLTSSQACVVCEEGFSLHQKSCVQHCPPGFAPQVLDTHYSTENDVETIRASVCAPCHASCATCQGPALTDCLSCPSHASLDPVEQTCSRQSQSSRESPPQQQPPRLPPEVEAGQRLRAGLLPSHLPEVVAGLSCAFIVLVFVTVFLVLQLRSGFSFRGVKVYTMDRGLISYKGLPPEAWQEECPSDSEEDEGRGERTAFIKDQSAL
# Assay: furin cleavage Z-score vs untreated control; higher = more cleavage, active = 3.5 or more, inactive = 1 or less, 8 variable residues between constant flanks
# Procedure, shortened: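 Sequencing of released DNA, tagged with adapters by PCR, gave read counts used as abundance. That DNA was freed when purified furin cut N-terminally bead-bound 8-mer peptides fused to a cDNA oligonucleotide, in 0.01 ml reactions at 1:10 enzyme:substrate in 50 mM HEPES pH 7.5 with CaCl2 and NaCl, lasting 7.5, 15 or 30 min. The cleavage Z-score was the lowess-adjusted log count versus furin-free reactions, scaled by median absolute deviation.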
Sequence,furin cleavage Z-score (7.5 min),furin cleavage Z-score (15 min),furin cleavage Z-score (30 min)
B1,0.342 (inactive),-1.7 (inactive),-0.692 (inactive)
B2,1.65,1.09,0.698 (inactive)
B3,-0.25 (inactive),0.302 (inactive),0.769 (inactive)
B4,0.116 (inactive),-1.14 (inactive),0.746 (inactive)
B5,0.843 (inactive),1.63,-0.176 (inactive)
B6,-2.02 (inactive),-1.09 (inactive),-0.935 (inactive)
B7,5.3 (active),6.19 (active),6.5 (active)
B8,6.32 (active),8.34 (active),7.25 (active)
B9,0.0194 (inactive),0.245 (inactive),1.46
B10,3.6 (active),6.73 (active),6.06 (active)
B11,7.56 (active),8.33 (active),7.62 (active)
B12,5.8 (active),8.1 (active),7.99 (active)
B13,0.0522 (inactive),1.55,1.28
B14,0.395 (inactive),-0.679 (inactive),-0.939 (inactive)
B15,1.87,-0.745 (inactive),0.749 (inactive)
B16,-0.719 (inactive),-0.657 (inactive),-0.124 (inactive)
B17,1.21,0.519 (inactive),0.314 (inactive)
B18,-0.0944 (inactive),0.88 (inactive),-0.37 (inactive)
B19,-0.691 (inactive),-0.994 (inactive),-0.368 (inactive)
B20,-2.1 (inactive),-0.755 (inactive),0.739 (inactive)
B21,5.7 (active),7.55 (active),8.74 (active)
B22,1.05,0.216 (inactive),0.932 (inactive)

Sequence,furin cleavage Z-score (7.5 min),furin cleavage Z-score (15 min),furin cleavage Z-score (30 min)
B23,-0.56 (inactive),-0.574 (inactive),1.29
B24,0.488 (inactive),0.804 (inactive),-1.44 (inactive)
B25,-1.79 (inactive),0.202 (inactive),-0.88 (inactive)
B26,-0.242 (inactive),-0.144 (inactive),-1.52 (inactive)
B27,10.3 (active),11.5 (active),9.82 (active)
B28,4.97 (active),4.54 (active),4.32 (active)
B29,0.812 (inactive),1.42,0.555 (inactive)
B30,11.2 (active),12 (active),9.89 (active)
B31,0.64 (inactive),0.758 (inactive),1.86
B32,-0.328 (inactive),-1.28 (inactive),-1.52 (inactive)
B33,-0.899 (inactive),-0.615 (inactive),-0.232 (inactive)
B34,10.4 (active),10.2 (active),8.6 (active)
B35,-0.38 (inactive),1,-0.771 (inactive)
B36,3.46,5.29 (active),5.86 (active)
B37,0.829 (inactive),0.666 (inactive),-0.00652 (inactive)
B38,8.62 (active),7.98 (active),4.19 (active)
B39,5.77 (active),6.03 (active),5.43 (active)
B40,-0.465 (inactive),0.257 (inactive),0.474 (inactive)
B41,-0.352 (inactive),-0.584 (inactive),-0.588 (inactive)
B42,-0.291 (inactive),1.13,-0.956 (inactive)
B43,-0.151 (inactive),0.395 (inactive),0.163 (inactive)
